The text below walks through data of PubChem BioAssay.

Assay [1] deals with PRMT1 (protein arginine N-methyltransferase 1). Description: PRMT1 binders on small-molecule microarrays, primary screen, biochemical, small-molecule microarray, 635 nm fluorescence (AID 1088).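 Also: binding of Prmt1 protein to compounds spotted on small-molecule microarray slides.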 The settings on record: small-molecule microarray binding, higher = more signal.
Assay [2] is described as follows: yeast growth modulation, basal conditions, primary screen, YJM789 clinical isolate, OD600, 24 h (AID 1089).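 Also: growth of clinical yeast isolate S. cerevisiae YJM 789 seeded 1000 cells per well; test concentration not given here.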 To be noted: S. cerevisiae YJM789 growth, higher = more signal, called active from +8 up or from −8 down.
Assay [3] is described as follows: fission yeast growth modulation, primary screen, strain 972, OD600, 24 h, no modulator (AID 1090).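 Also: basal condition with compound alone and no growth modifier present; test concentration not given here.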 The settings on record: S. pombe 972 growth, higher = more signal, called active from +8 up or from −8 down.
Assay [4] in a line: S. cerevisiae growth modulation with rapamycin, primary screen, strain BY4716, OD600, 96 h (AID 1091). Also: test concentration not given here. To be noted: higher = more signal, called active from +8 up or from −8 down.
The target in assay [5] is Torsin-1A-interacting protein 2 (Homo sapiens) (UniProt Q8NFQ8). The assay can be described thus: LULL1 binders on small-molecule microarray, primary screen, cell lysate, human LULL1 lysate, 635/667 nm fluorescence (AID 1092).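 Also: probe is lysate of COS7 cells overexpressing human LULL1; score merges per-feature 667 nm fluorescence with signal-to-noise.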 The settings on record: hLULL1 lysate binding, 635 nm fluorescence, higher = more signal.
Sequence of Torsin-1A-interacting protein 2 (Homo sapiens) (Q8NFQ8 whole entry, looked up): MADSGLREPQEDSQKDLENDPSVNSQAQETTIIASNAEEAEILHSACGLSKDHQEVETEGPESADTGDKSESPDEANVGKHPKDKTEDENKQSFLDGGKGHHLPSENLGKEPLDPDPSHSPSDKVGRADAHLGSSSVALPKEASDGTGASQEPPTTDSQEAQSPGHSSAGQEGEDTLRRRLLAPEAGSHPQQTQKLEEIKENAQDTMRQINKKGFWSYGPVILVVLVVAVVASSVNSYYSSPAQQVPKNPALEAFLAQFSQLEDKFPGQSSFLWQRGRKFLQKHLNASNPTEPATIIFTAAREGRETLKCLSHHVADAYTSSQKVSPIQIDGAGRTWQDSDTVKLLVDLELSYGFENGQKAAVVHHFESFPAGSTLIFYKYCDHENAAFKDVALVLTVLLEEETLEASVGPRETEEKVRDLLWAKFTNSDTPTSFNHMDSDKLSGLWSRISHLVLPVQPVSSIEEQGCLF
Assay [6] can be described thus: E. coli growth modulation, two-sided OD650, primary screen, E. coli filamentation project, strain DRC41, 24 h (AID 1093).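 Also: MC1000 strain lacking acrAB efflux and sulA so SOS filamentation is blocked; test concentration not given here.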 The settings on record: OD650, 24 h, higher = more signal, called active from +8 up or from −8 down.
Assay [7] in a line: small-molecule microarray binders of probe aLefty2, primary screen, biochemical, biotinylated probe, 635/667 nm fluorescence (AID 1094).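 Also: score merges spot fluorescence near 667 nm with spot signal-to-noise ratio.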 To be noted: higher = more signal.
Assay [8] deals with Noggin (protein binding on small-molecule microarray). The assay can be described thus: Noggin binders on small-molecule microarray, primary screen, biochemical, 635/667 nm fluorescence (AID 1095).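 Also: score merges 667 nm feature fluorescence with signal to noise over triplicate slides.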 The settings on record: 635 nm fluorescence, higher = more signal.
For assay [9], the target named is Neurogenic locus notch homolog protein 3 (Homo sapiens) (UniProt Q9UM47). The assay can be described thus: NOTCH3 binders on small-molecule microarray, primary screen, biochemical, 635/667 nm fluorescence (AID 1096). The settings on record: NOTCH3 binding, 635 nm fluorescence, higher = more signal.
Sequence of Neurogenic locus notch homolog protein 3 (Homo sapiens) (Q9UM47 whole entry, looked up): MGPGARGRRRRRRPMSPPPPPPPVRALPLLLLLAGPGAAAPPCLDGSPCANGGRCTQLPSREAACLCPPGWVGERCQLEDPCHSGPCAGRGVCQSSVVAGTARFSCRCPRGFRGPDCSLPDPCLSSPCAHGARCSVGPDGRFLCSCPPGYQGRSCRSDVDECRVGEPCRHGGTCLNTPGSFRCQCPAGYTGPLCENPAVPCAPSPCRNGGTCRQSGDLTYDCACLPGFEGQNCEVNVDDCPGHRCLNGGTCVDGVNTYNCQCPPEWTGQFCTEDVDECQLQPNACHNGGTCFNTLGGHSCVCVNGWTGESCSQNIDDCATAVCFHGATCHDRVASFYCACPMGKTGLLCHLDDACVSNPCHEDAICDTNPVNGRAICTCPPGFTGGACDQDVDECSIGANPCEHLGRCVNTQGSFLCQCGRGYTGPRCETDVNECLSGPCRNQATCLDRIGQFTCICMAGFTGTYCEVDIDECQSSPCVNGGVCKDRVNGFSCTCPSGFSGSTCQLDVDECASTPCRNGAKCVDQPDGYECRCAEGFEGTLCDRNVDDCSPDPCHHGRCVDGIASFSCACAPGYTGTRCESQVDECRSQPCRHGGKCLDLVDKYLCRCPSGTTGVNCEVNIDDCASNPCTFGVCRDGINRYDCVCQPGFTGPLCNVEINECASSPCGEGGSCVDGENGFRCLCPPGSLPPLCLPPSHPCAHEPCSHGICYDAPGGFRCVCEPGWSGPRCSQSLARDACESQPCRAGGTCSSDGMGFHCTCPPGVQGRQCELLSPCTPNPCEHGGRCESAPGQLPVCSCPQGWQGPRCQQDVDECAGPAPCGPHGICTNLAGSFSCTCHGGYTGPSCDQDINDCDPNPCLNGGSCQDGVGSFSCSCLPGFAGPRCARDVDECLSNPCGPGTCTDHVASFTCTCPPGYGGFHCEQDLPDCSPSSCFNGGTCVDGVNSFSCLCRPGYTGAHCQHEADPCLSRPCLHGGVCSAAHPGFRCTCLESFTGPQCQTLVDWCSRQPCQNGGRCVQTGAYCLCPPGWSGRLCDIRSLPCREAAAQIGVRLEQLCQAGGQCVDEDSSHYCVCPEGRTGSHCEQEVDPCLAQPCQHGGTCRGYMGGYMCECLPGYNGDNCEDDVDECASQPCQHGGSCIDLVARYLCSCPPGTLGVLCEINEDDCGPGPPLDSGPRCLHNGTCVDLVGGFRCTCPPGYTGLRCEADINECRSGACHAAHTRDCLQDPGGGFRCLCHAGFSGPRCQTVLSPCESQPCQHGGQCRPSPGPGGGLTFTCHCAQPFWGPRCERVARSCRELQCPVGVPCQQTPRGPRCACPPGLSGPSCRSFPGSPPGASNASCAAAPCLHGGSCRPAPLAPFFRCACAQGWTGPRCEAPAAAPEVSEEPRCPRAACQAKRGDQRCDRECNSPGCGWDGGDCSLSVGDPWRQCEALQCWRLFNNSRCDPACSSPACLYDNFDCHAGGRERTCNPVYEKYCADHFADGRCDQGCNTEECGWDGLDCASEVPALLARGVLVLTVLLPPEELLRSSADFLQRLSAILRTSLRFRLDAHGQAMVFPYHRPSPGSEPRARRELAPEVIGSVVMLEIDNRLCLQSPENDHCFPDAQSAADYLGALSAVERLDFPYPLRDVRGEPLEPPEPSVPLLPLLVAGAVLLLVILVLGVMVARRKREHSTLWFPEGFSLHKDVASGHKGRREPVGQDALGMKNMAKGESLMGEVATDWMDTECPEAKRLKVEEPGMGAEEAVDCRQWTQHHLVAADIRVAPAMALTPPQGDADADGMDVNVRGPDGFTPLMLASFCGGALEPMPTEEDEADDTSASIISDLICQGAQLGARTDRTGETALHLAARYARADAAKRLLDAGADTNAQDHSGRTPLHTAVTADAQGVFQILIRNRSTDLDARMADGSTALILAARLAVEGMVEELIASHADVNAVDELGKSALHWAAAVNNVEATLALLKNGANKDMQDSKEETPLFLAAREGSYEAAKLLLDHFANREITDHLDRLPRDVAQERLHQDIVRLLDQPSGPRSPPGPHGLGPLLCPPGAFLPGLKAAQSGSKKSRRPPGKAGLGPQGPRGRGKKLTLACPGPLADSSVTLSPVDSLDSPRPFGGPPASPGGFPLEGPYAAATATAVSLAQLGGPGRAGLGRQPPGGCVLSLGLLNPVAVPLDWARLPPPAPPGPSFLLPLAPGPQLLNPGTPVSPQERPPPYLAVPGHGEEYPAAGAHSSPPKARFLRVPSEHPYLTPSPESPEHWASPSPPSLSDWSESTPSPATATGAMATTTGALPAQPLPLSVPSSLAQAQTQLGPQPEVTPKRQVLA
Assay [10] in a line: small-molecule microarray binders of probe aEGFR, primary screen, biochemical, biotinylated probe, 635/667 nm fluorescence (AID 1097).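 Also: probe is a biotinylated anti-EGFR antibody binding compounds printed on slides; score combines fluorescence near 667 nm and signal to noise of each spot.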 The settings on record: higher = more signal.

SMILES strings stand for the structures. Active and inactive are the calls of the source.

For the molecule `C=C[C@H](COC(C)=O)N(Cc1ccc(OC(C)=O)c(OC)c1)S(=O)(=O)c1ccc(Br)cc1`, the composite z-score turned out to be 0.484 in assay [1]; 1.81 in assay [5]; 0.15 in assay [7]; 0.337 in assay [8]; 0.176 in assay [9]; 0.312 in assay [10]. Besides, the z-score in [2] is -2.5 (inactive); in assay [3], -1.08 (inactive); in assay [4], 0.105 (inactive); in assay [6], 1.24 (inactive).

`COc1ccc(CCNC(=O)[C@@]2(Sc3ccc(C)cc3)CC(=O)N(Cc3ccccc3Cl)[C@@H]2c2ccc(CO)cc2I)cc1`: the composite z-score is 1.26 in assay [1]; 1.8 in [5]; 0.0349 in assay [7]; -0.284 in assay [8]; -0.788 in assay [9]; -0.185 in [10]. Besides, the z-score was -1.62 (inactive) in assay [2], -3.24 (inactive) in [3], 1.72 (inactive) in [4] and 0.68 (inactive) in [6].

Consider `O=c1cccc(CCc2ccccc2)o1`, for which the composite z-score in [1] was 1.08; in assay [5], 1.8; in [7], -0.117; in assay [8], 0.491; in [9], 0.621; in assay [10] it was -0.171. Further, the z-score in [2] is -0.951 (inactive); in assay [3], -2.06 (inactive); in [4], 0.102 (inactive); in assay [6] it was -0.97 (inactive).

Turning to `Cc1ccc(S[C@]2(C(=O)NCC(C)C)CC(=O)N(Cc3ccccc3Cl)[C@@H]2c2ccc(CO)cc2)cc1`, the composite z-score in assay [1] was -0.446; in assay [5], 0.294; in [7], -0.0216; in [8], -1.98; in assay [9], -1.5; in assay [10], -0.228. Moreover, the z-score in [2] was -0.259 (inactive); in [3], -0.751 (inactive); in [4] it was -0.0993 (inactive); in assay [6] it was -0.0077 (inactive).

Take `CN(C)CCCCNC(=O)[C@H]1C[C@H]2C(=O)N[C@@H](Cc3ccccc3)C(=O)N2[C@H]1c1ccc(O)cc1`: the composite z-score in assay [1] turned out to be 1.54; in [5], 0.248; in assay [7], 0.0274; in assay [8], 1.66; in [9], 1.11; in [10] it was 0.116. For the same molecule, the z-score is -0.368 (inactive) in assay [2], 0.523 (inactive) in assay [3], -1.4 (inactive) in assay [4] and 1.12 (inactive) in [6].

Take `Cc1ccc(F)cc1S(=O)(=O)N[C@@H]1CCN(Cc2ccc(-c3ccccc3)cc2)C1`: the composite z-score in assay [1] was 0.126; in assay [5], 0.12; in assay [7] it was 0.144; in assay [8], 0.713; in assay [9], 0.481; in assay [10], -0.0565. In addition, the z-score was -26.5 (active) in [2], -21.3 (active) in [3], -4.06 (inactive) in assay [4] and -19.9 (active) in assay [6].

For `C=CCC(OC(C)=O)[C@@H]1[C@@H](N(Cc2cc3ccccc3o2)C(=O)c2ccc(C)cc2)c2cc(OCCCO)ccc2N1C(=O)c1ccc2ccccc2c1` (stereo not given in full), the composite z-score was -0.21 in assay [1]; 0.346 in assay [5]; -0.0258 in assay [7]; 0.341 in [8]; -0.0158 in assay [9]; -0.0536 in [10]. Besides, the z-score in [2] was -0.44 (inactive); in [3] it was 0.116 (inactive); in [4], 0.0217 (inactive); in assay [6], 1.65 (inactive).

With `N[C@@H](Cc1ccccc1)Cn1cc(-c2ccccc2)nn1`, the composite z-score in assay [1] is 0.043; in assay [5] it was 0.196; in assay [7], 0.323; in assay [8], -0.0062; in assay [9], -0.0488; in assay [10], -0.0549. Further, the z-score was -0.814 (inactive) in [2], -2.18 (inactive) in assay [3], 0.371 (inactive) in assay [4] and -3 (inactive) in assay [6].

In the case of `COCCOC(=O)N1C(=O)[C@@]2(c3cc(C#CCCO)ccc31)[C@H](C(=O)NC[C@H](O)c1ccccc1)[C@H]1C(=O)O[C@H](c3ccccc3)[C@H](c3ccccc3)N1[C@@H]2c1ccc(O)cc1`, the composite z-score in assay [1] was 0.66; in assay [5] it was 2.35; in assay [7] it was -0.0862; in assay [8], 1.7; in assay [9], 0.459; in assay [10], -0.137. The z-score in [2] is 1.22 (inactive); in assay [3], 0.572 (inactive); in assay [4] it was 1.68 (inactive); in [6], 0.856 (inactive).

Turning to `Cc1ccccc1C(O)C1C=CC2C(=O)N(C)C(=O)C2N1Nc1ccccc1` (stereo not given), the composite z-score is 1.25 in assay [1]; 2.98 in assay [5]; 0.149 in [7]; -0.657 in assay [8]; 0.993 in assay [9]; -0.0634 in [10]. The z-score was -0.145 (inactive) in assay [2], -0.885 (inactive) in assay [3], -0.0194 (inactive) in assay [4] and -1.43 (inactive) in assay [6].

`CCCCCN1CC=CC23O[C@@H]4/C=C\CCC(C)OC(=O)C4[C@H]2C(=O)N(CCCCCO)[C@@H]3C1=O` (stereo not given in full): the composite z-score is -0.103 in [1]; -1.94 in [5]; -0.0491 in [7]; -0.0687 in [8]; 0.0156 in [9]; -0.149 in assay [10]. For the same molecule, the z-score was -1.46 (inactive) in assay [2], -0.773 (inactive) in [3], -1.39 (inactive) in assay [4] and 2.19 (inactive) in assay [6].

As to `COCCOC(=O)N1C(=O)[C@@]2(c3cc(C#CCCO)ccc31)[C@H](c1ccc(O)cc1)N1[C@H](c3ccccc3)[C@H](c3ccccc3)OC(=O)[C@H]1[C@@H]2C(N)=O`, the composite z-score in assay [1] was 1.14; in assay [5], 1.51; in [7], 0.0002; in assay [8] it was -0.243; in [9], 0.213; in assay [10], -0.178. The z-score in assay [2] is 0.253 (inactive); in assay [3], 0.479 (inactive); in assay [4], 0.418 (inactive); in assay [6], -0.834 (inactive).

Take `C=CCNC(=O)[C@@H]1[C@H]2C(=O)O[C@H](c3ccccc3)[C@H](c3ccccc3)N2[C@H](c2ccc(O)cc2)[C@@]12C(=O)N(C(=O)OCCOC)c1ccccc12`: the composite z-score in [1] was 1.53; in assay [5] it was 3.25; in assay [7], -0.0458; in assay [8] it was 0.559; in assay [9] it was 0.509; in [10] it was -0.14. Also, the z-score in assay [2] was 0.655 (inactive); in [3] it was 0.625 (inactive); in assay [4], 2.8 (inactive); in [6] it was 1.11 (inactive).

For `COc1cc2c(cc1O)C(C)N(Cc1cccc(OC(F)(F)F)c1)CC2` (stereo not given), the composite z-score in [1] was 1.42; in assay [5], 3.02; in assay [7] it was -0.0719; in [8] it was 0.205; in [9] it was 0.76; in assay [10] it was -0.0697. Further, the z-score was -0.167 (inactive) in assay [2], -2.4 (inactive) in assay [3], -1.09 (inactive) in assay [4] and -1.26 (inactive) in assay [6].

With `O=C1O[C@@H](c2ccccc2)[C@@H](c2ccccc2)N2[C@@H](c3ccc(O)cc3)[C@]3(C(=O)Nc4ccc(C#CC5(O)CCCCCC5)cc43)[C@@H](C(=O)N3CCCCCCC3)[C@H]12`, the composite z-score was 1.54 in assay [1]; 4.45 in assay [5]; 1.42 in [7]; 2.41 in assay [8]; 1.07 in assay [9]; 1.24 in assay [10]. The z-score in assay [2] was 1.16 (inactive); in assay [3], 0.321 (inactive); in [4], 2.09 (inactive); in assay [6], 0.26 (inactive).
